Source: PubChem
A selection: hits, their analogues and other compounds. The true share with any hit is near 11%.
OTUD3 inh: inhibitors of human OTUD3 deubiquitinase; OTU domain-containing protein 3 (Homo sapiens), Q5T2D3; purified OTUD3, Ub-rhodamine fluorescence, 2 h; inhibition, % at 25 µM; 47,000 compounds, 0.7% hits; AID 1645858, 2021
Target sequence (Q5T2D3 whole entry, looked up, the tested form may be a part): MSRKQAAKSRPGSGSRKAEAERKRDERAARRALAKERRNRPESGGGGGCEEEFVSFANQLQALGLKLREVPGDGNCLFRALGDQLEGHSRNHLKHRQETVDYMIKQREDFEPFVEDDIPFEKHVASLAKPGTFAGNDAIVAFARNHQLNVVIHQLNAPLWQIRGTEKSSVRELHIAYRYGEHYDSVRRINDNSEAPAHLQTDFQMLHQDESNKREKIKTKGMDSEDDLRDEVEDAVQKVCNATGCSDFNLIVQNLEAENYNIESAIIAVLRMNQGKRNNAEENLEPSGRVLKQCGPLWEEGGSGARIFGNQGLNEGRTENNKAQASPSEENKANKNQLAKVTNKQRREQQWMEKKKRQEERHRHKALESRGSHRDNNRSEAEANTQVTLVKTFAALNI
USP30 block: inhibitors of human USP30 deubiquitinase. Ubiquitin carboxyl-terminal hydrolase 30 (Homo sapiens), Q70CQ3. purified USP30, Ub-rhodamine cleavage fluorescence. inhibition, % at 25 µM. 47,000 compounds, 5.3% hits
USP28 block: inhibitors of human USP28 deubiquitinase; inhibition, % at 25 µM; 47,000 compounds, 3% hits; purified USP28, Ub-rhodamine cleavage fluorescence, 30 min; AID 1645857, 2021; Ubiquitin carboxyl-terminal hydrolase 28 (Homo sapiens), Q96RU2
USP17 block: inhibitors of human USP17 deubiquitinase; purified USP17, Ub-rhodamine cleavage fluorescence, 3 h; inhibition, % at 50 µM; 47,000 compounds, 6.5% hits; Ubiquitin carboxyl-terminal hydrolase 17-like protein 5 (Homo sapiens), A8MUK1; AID 1645855, 2021
* hit, by the source's call; i = inactive; . = no result given. Rule as the data show it: active = inhibition above about 30%; inactive = the rest.

SMILES	OTUD3 inh	USP30 block	USP28 block	USP17 block
O=C(Cn1c(-c2nc(-c3ccccc3)no2)cccc1=O)N1CCCC1	0	7	3	0
FC(F)(F)c1nc2ccccc2nc1NCc1cccnc1	15	-27	28	0
CCOc1cc2[nH]c(=O)n(CCCC(=O)NCc3ccco3)c(=O)c2cc1OCC	5	-82	-3	33*
Cc1cc(C)nc(NC(=O)c2ccn(COc3ccc(F)cc3)n2)c1	13	32*	4	4
O=C(c1ccco1)N(Cc1ccccc1Cl)c1ccccn1	9	16	11	2
O=C(NCCc1ccc(Cl)cc1)c1ccc(CNS(=O)(=O)c2ccccc2)cc1	17	84*	60*	1
CC(=O)N1CCc2cc(Br)cc(S(=O)(=O)Nc3cc(C)cc(C)c3)c21	-13	-2	-8	47*
O=C(NCc1ccccc1Cl)c1ccc2cn[nH]c2c1	2	0	55*	-2
O=C(NCc1ccncc1)c1ccc(Cn2cnc3ccccc3c2=O)o1	0	-10	9	-1
O=c1oc(-c2cccs2)ns1	13	17	0	0
O=C(Nc1cccc(OC(=O)c2ccc(Cl)cc2)c1)c1ccc(Cl)cc1	3	-3	4	63*
CCCCOc1ccc(C(=O)N2CCN(c3ccc(N4CCCCC4)nn3)CC2)cc1	5	17	0	0
COc1cccc(NC(=O)Cn2cnc3c(cnn3C(C)(C)C)c2=O)c1	-6	-19	30*	-7
CC(Cc1cccs1)C(=O)N1CCC(c2nc3ccccc3cc2C(N)=O)CC1 (configuration not stated)	-11	-15	0	-11
NC(=O)C1(N2CCCCC2)CCN(c2c(-c3ccccc3)c(=O)c2=O)CC1	-7	-12	-8	-14
Fc1cccc(Oc2nc(CN3CCOCC3)nc3sc4c(c23)CCCC4)c1	-6	-78	7	-14
O=C(Cn1cnc(S(=O)(=O)N2CCOCC2)c1)Nc1ccc2c(c1)OCO2	0	1	-7	5
CCN1c2ccccc2-c2nc(SCC(=O)OC)ncc2S1(=O)=O	-6	-118	-2	-12
CO[C@H]1/C=C/[C@@](C)(O)/C=C/C(=O)O[C@H](C)[C@@H](C)CC/C=C/1C	4	39*	5	-1
COc1ccc(-c2nsc(NC(=O)COc3cccc(C)c3)n2)cc1OC	-3	-2	1	4
CC(C)(C)C(=O)COC(=O)c1c2c(nc3ccccc13)CCCCC2	3	6	2	11
COC[C@H]1CCCN1C(=O)C[C@@H]1CCN2C[C@@H]1CCCOc1ccc(N3CCOCC3)cc1CNCC2=O	3	-16	-9	-15
Cc1cccc(C(=O)Nc2ccc3c(c2)C(=O)N(C)c2ccccc2O3)c1	15	16	47*	17
CCCn1c(=O)c2nscc2n(CC(=O)NCc2ccccc2)c1=O	-10	-12	-5	-10
Cc1c(-c2nc(-c3ccccc3Cl)no2)nnn1-c1cccc(F)c1	24	62*	27	36*
SMILES	OTUD3 inh	USP30 block	USP28 block	USP17 block
COc1cccc(-c2nc3n(n2)C(c2ccncc2)C(C(N)=O)=C(C)N3)c1 (configuration not stated)	5	30*	4	-1
CNC(=O)c1cc2nc(N(C)C)n(-c3ccccc3)c2s1	-1	-6	19	54*
O=C(Nc1cccc(Cl)c1)N1CCN(c2cc(C(F)(F)F)ccn2)CC1	-3	26	-1	59*
CCOC(=O)c1c(C)nn(-c2ccc(=O)[nH]n2)c1C	-6	4	-4	.
O=C(O)[C@H]1CCCC[C@H]1C(=O)Nc1ccc(S(=O)(=O)NC2CCCCC2)cc1	0	7	0	5
O=C(CC1C(=O)N(Cc2ccccc2)c2nc3ccccc3n21)NCCc1ccccc1 (configuration not stated)	16	60*	10	22
O=C(c1noc2c1CCCC2)N1CCN(c2cccc(Cl)c2)CC1	12	12	19	23
Cc1cc(=O)n(CC(=O)NCc2ccc(Cl)cc2)c(N2CCCCC2)n1	-11	-30	-10	.
O=C(NCc1ccccc1Cl)c1nc(-c2ccc3[nH]ccc3c2)no1	-4	47*	18	49*
O=C(CN1CCC2(CC1)N=C(c1ccc(F)cc1)C(=O)N2)Nc1ccc(F)c(F)c1	11	44*	12	1
Cc1cc(=O)n(CC(=O)NCc2ccc(F)cc2)c(-c2ccccc2)n1	16	39*	5	4
CCN[C@H]1C[C@@H](c2ccccc2)OC2(CCN(Cc3cn(C)nc3C)CC2)C1	13	14	9	31*
Cc1cc(OCC(=O)Nc2ccc3c(c2)NC(=O)CO3)ccc1Cl	7	14	13	10
O=C(COc1ccc(Cl)cc1Cl)Nc1ccc2sccc2c1	-3	46*	0	41*
O=C(NCCN1CCCC1)C1CCN(c2cnc(N3CCCCC3)nc2)CC1	-18	-44	78*	-25
O=C(COC(=O)c1ccc2ncsc2c1)c1ccc2c(c1)OCCO2	-7	-41	31*	-11
CSCCC(NS(=O)(=O)c1cccs1)C(=O)NCc1ccccc1Cl (configuration not stated)	-17	-9	-12	-23
CCc1cc(=O)oc2c(C)c(OCC(=O)NCC(=O)N3CC[C@@]4(O)CCCC[C@H]4C3)ccc12	-3	13	10	5
CCc1nc(N2CCC(=O)CC2)c2oc3ccccc3c2n1	-71	-383	-81	-62
O=C(Nc1ccc2c(c1)OCCO2)c1cc(CN2CCCC2)on1	-9	-24	63*	-8
COc1ccccc1NS(=O)(=O)c1cc(NC(=O)CC(=O)c2ccc([N+](=O)[O-])cc2)ccc1C	3	11	12	.
